TDP1 inh: qHTS Assay for Inhibitors of Tyrosyl-DNA Phosphodiesterase (TDP1); 350,000 tested, 0.28% active; Potency, µM (top dose mostly 130 µM), for inactives: at the highest dose activity change, negative = inhibition, most hits filed as inhibitors; Tyrosyl-DNA phosphodiesterase 1 (Homo sapiens), Q9NUW8; AID 485290, 2010; recombinant TDP1, AlphaScreen DNA substrate cleavage; note: nearly all actives have a fitted effect of over 40% in size
Target sequence (Q9NUW8 whole entry, looked up): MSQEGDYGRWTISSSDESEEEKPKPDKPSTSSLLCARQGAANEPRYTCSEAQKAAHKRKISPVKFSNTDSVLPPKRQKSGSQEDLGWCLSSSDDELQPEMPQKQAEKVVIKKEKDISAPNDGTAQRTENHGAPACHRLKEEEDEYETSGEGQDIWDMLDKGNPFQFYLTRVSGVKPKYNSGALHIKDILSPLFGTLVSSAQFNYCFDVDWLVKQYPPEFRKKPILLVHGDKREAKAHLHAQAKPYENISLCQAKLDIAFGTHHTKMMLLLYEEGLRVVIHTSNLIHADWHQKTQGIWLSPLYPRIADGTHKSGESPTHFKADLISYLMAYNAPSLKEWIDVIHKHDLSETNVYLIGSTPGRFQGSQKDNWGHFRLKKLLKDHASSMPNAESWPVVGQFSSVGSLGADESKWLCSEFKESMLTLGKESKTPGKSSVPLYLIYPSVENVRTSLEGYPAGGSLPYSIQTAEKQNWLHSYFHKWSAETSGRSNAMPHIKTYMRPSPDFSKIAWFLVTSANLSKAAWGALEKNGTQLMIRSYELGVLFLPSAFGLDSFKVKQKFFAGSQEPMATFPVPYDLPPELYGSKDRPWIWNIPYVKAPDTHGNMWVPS
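Enzyme-compound mixtures sat 15 min at room temperature, followed by a 5 min reaction with 15 nM final substrate and 10 min with AlphaScreen beads. Recombinant human Tdp1 was used at 1 nM final.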
JMJD2E inh: qHTS Assay for Inhibitors of Human Jumonji Domain Containing 2E (JMJD2E) | AID 2147, 2009 | 230,000 tested, 1.6% active | Lysine-specific demethylase 4E (Homo sapiens), B2RXH2 | JMJD2E catalytic domain, FDH-coupled NADH fluorescence (FDH is formaldehyde dehydrogenase) | Potency, µM (highest dose often 57.1 µM), without a hit: at the highest dose activity change, negative = inhibition, actives largely listed as inhibitors; active = well fitted inhibition curve with a large enough effect, not every such curve was filed as active; inconclusive = small, poorly fitted or top-dose-only effect, or another doubt; inactive = no such curve, though single readings can be large or run the other way;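 note: 0% = wells with enzyme and -100% = buffer wells without enzyme; nearly all actives have a fitted effect of over 50% in size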
RECQ1 helicase: qHTS Assay for Inhibitors of RecQ-Like Dna Helicase 1 (RECQ1); Potency, µM (titrated, usually from 57.3 µM), for the others: at the top dose activity, negative = inhibition, actives largely listed as inhibitors; RECQ1 DNA unwinding, red fluorescence kinetic read; 240,000 tested, 0.54% active; ATP-dependent DNA helicase Q1 (Homo sapiens), P46063;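 note: plate controls were vehicle for no effect and no enzyme for full effect; nearly all actives have a fitted effect of over 30% in size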
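50 nM RECQ1T1 preincubated 15 min with compound in Tris pH 8.0 buffer with MgCl2, DTT, Tween-20 and 2.5 ug/ml poly(dI-dC); started with 200 nM TAMRA/BHQ-2 forked duplex and 2 mM ATP. Unwinding read as fluorescence (525/598 nm), two reads 2 h apart.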
APE1 inh: qHTS Assay for Inhibitors of the Human Apurinic/apyrimidinic Endonuclease 1 (APE1); DNA repair nuclease/redox regulator APEX1 (Homo sapiens), P27695; recombinant APE1, TAMRA/BHQ-2 abasic DNA cleavage fluorescence; Potency, µM (titrated, usually from 65.8 µM), for the others: top-dose activity change, negative = inhibition, actives largely listed as inhibitors; 350,000 tested, 0.35% active; AID 2517, 2012;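 note: plate controls were vehicle for no effect and reference inhibitor for full effect; nearly all actives have a fitted effect of over 55% in size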
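APE1 at 0.75 nM preincubated 15 min at room temperature with compound. Reaction then started with 50 nM double-stranded THF-abasic substrate labelled with TAMRA/BHQ-2, and 525/598 nm fluorescence read kinetically. Activity taken as third-minus-first read difference, normalized to DMSO and NSC13755 controls.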
L3MBTL1 inh: qHTS Assay for the Inhibitors of L3MBTL1; Lethal(3)malignant brain tumor-like protein 1 (Homo sapiens), Q9Y468; AlphaScreen L3MBTL1–H3K9me1 peptide binding; Potency, µM (highest dose often 57.1 µM), without a hit: at the top dose activity, negative = inhibition, most hits filed as inhibitors; 230,000 tested, 0.66% active; note: nearly all actives have a fitted effect of over 60% in size
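AlphaScreen proximity signal between nickel-chelate acceptor and streptavidin donor beads (final 10 ug/mL) reports binding of 50 nM L3MBTL1 to 75 nM biotin-H3 K9me1 peptide; complex incubated with compounds 30 min at room temperature; cefsulodin titration as control.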
BLM helicase inh: qHTS Assay for Inhibitors of Bloom's syndrome helicase (BLM) | RecQ-like DNA helicase BLM (Homo sapiens), P54132 | recombinant BLM DNA unwinding, fluorescence dequenching | Potency, µM (series often up to 56.1 µM), without a hit: top-dose activity change, negative = inhibition, most hits filed as inhibitors | 350,000 tested, 0.2% active | AID 2528, 2010;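 note: plate controls were vehicle for no effect and no enzyme for full effect; nearly all actives have a fitted effect of over 35% in size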
Starred values were filed as active, the others as inactive; i = inactive; ? = inconclusive; · = not tested or not shown; [ ] = another dose, or the depositor's remark. Shown is part of a subset that was picked to be rich in hits. Unless noted, calls come from the whole dose curve; as a rule, active = well fitted curve in the direction sought with a large enough effect; inconclusive = small, poorly fitted or top-dose-only effect, or another doubt; inactive = no such curve, though single readings can be large; an effect the other way counts as inactive or inconclusive. Unless noted, % is set by controls: 0 for no effect and ±100 for the full control effect; potency is the fitted concentration of half-maximal effect.

SMILES | TDP1 inh | JMJD2E inh | RECQ1 helicase | APE1 inh | L3MBTL1 inh | BLM helicase inh
Cn1c(-c2ccc(S(=O)(=O)N3CCCC3)cc2)csc1=Nc1ccc(Cl)c(Cl)c1 | 4.8%[12.3 µM] | · | · | · | · | -5.0%
COc1cc(-c2oc3cc(O)cc(O)c3c(=O)c2O[C@@H]2O[C@H](COC3O[C@@H](C)[C@H](O)[C@@H](O)[C@H]3O)[C@@H](O)[C@H](O)[C@H]2O)ccc1O (some centres undefined) | 4.5% | · | · | 2.7% | 0.5% | ·
Cc1nc2ccccc2c(=O)n1/N=C/c1ccccc1O | 6.0% | 25.1µM* | -11.0% | 27.8% | 3.5% | -5.3%
Cc1ccc2[nH]c3c(c2c1)CN(C(=O)CN1CCN(c2cccc(C)c2C)CC1)CC3 | 6.6% | 22.4µM* | 13.5% | 0.6% | -15.9% | -21.9%
O=C(/C=C/c1c(Cl)nc2ccccn12)N1CCN(c2ccc(F)cc2)CC1 | 79.4µM* | -7.5% | -3.1% | -3.3% | 2.1% | -7.4%
CN(CC(=O)Nc1cccc(F)c1)C(=O)c1cccc(-n2cccc2)c1 | · | · | · | 3.36µM* | 7.08µM* | ·
CCN1C(=O)C(CC(=O)Nc2ccc(OC)cc2)N(CCc2ccccc2)C1=S (centres undefined) | 4.8% | -0.2% | -5.3% | 3.7% | -2.9% | -12.2%
FC(F)(F)c1ccccc1-c1nc(N2CCOCC2)c2ccccc2n1 | · | · | -1.3% | 25.1µM* | · | -11.4%
COc1cc2c(cc1O)CCN[C@@]21CS[C@H]2c3c(OC(C)=O)c(C)c4c(c3C(COC1=O)N1C2C2c3c(cc(C)c(OC)c3O)CC([C@@H]1O)N2C)OCO4 (some centres undefined) | · | · | · | · | · | 10µM*
Oc1ccc(C=Nc2ccc3ncccc3c2)c(O)c1 | 9.9% | 4.47µM* | ? | 1.3% | -5.0% | -15.2%
C[C@H]1[C@@H](OC(=O)CCC(=O)O)OC2OC3(C)CC[C@H]4[C@H](C)CC[C@@H]1[C@@]24OO3 (some centres undefined) | · | · | · | · | · | 2.4%
COc1ccc(C2=Nn3c(nnc3-c3cc(OC)cc(OC)c3)SC2)cc1 | -2.6% | · | -6.2% | -2.4% | · | -9.4%
Cc1ccc(S(=O)(=O)N2CCOCC2)cc1NC(=O)COC(=O)/C=C/c1ccco1 | 28.2µM* | · | · | ? | -2.8% | ·
COc1cc(O)c(C(C)=O)c(CC(=O)O)c1 | · | 25.1µM* | ? | 8.91µM* | · | 3.0%
O=C(COC(=O)COc1ccccc1)Nc1cccc([N+](=O)[O-])c1 | 2.3% | -2.8% | -3.8% | -2.1% | · | -3.2%
O=C(CN1C(=O)N/C(=C\c2cccn2-c2cccc(C(=O)O)c2)C1=O)Nc1ccccc1F | -7.0% | · | · | · | · | ·
